Methyltransferases: Primary Screen for Target Class Profiling of Small Molecule Inhibitors of Methyltransferases. purified enzyme, MTase-Glo SAH luminescence; stronger effect = lower value. calls only at 40 µM. hit rate 3.9% among 25,000; call rule not given here
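Each enzyme was assayed with SAM and its substrate. SAH formation detected by MTase-Glo luminescence; single-point 40 uM screen[…].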
Of the large screens only hits and unclear results are named; the others gave an inactive call; ! = repeats disagree. Shown is part of a subset that was picked to be rich in hits.

CCc1ccc(NC(=O)Cn2nc3n(CC(C)C)c(=O)c4ccc(C(=O)NCC(C)C)cc4n3c2=O)cc1	none
Cn1c2c(c3ccccc31)C(C(=O)NCc1ccc(F)cc1)N(c1ccc3c(c1)OCO3)C(=O)CS2 (stereo not drawn)	none
Cc1cccc(CSc2nnc3n(Cc4ccccc4)c(=O)c4ccc(C(=O)NC(C)C)cc4n23)c1	none
CSC(=O)OCC1=C[C@@H]2OC(=O)C3=CO[C@@H](O[C@@H]4O[C@H](CO)[C@@H](O)[C@H](O)[C@H]4O)[C@H]1[C@@H]32	Methyltransferases active
CN(C)CCCc1cc(C(=O)Nc2ccc(-c3ccncc3)cc2)ccc1O	Methyltransferases active
CC(C)CNC(=O)c1ccc2c(=O)n(CC(C)C)c3nn(Cc4cccc(Cl)c4)c(=O)n3c2c1	none
COc1cccc(C2c3cccn3-c3sc4c(c3CN2C(=O)Nc2ccccc2)CCCC4)c1 (stereo not drawn)	none
CC1CCC(NC(=O)C2(C)Cn3c(cc4sccc43)C(=O)N2Cc2ccccc2Cl)CC1 (stereo not drawn)	none
CCN1C(=O)c2cc3ccccc3n2CC1(C)C(=O)NCC(=O)NCc1ccc(C)cc1 (stereo not drawn)	none
CC1(COCC2CC2)COc2ccc(C(=O)Nc3cccc([S+](C)(=O)[O-])c3)cc2N1 (stereo not drawn)	none
CN(C)C/C=C/C(=O)Nc1cccc(C(=O)Nc2cccc(Nc3ncc(Cl)c(-c4c[nH]c5ccccc45)n3)c2)c1	Methyltransferases active
COc1cc(/C=C/c2cc(O)cc(O[C@@H]3O[C@H](CO)[C@@H](O)[C@H](O)[C@H]3O)c2)ccc1O	Methyltransferases active
C=Cc1ccc(Cn2nc3n(CCC)c(=O)c4ccc(C(=O)NC5CCCC5)cc4n3c2=O)cc1	none
CC1=C(CCC(C)O[C@@H]2O[C@H](CO)[C@@H](O)[C@H](O)[C@H]2O)C(C)(C)CC(O)C1 (stereo partly drawn)	none
COc1ccccc1-c1cccc(CN2CCC(NC(C)=O)CC2)c1	none
CC1CCCCN1C(=O)C1COC2(CCN(C(=O)c3ccco3)CC2)N1C(=O)c1ccccc1 (stereo not drawn)	none
CC1(C(=O)NC2CCCC2)Cn2c(ccc2-c2ccccc2)C(=O)N1CCC1=CCCCC1 (stereo not drawn)	none
CCNc1ncnc2sc3c(c12)CCN(Cc1ccncc1)C3	none
CCCn1c(=O)c2ccccc2n2c(=O)n(CC(=O)Nc3ccc(C)cc3C)nc12	none
CCN1CCCC1CNC(=O)c1cc(S(=O)(=O)CC)c(N)cc1OC (stereo not drawn)	none
Cc1cccc(N2C(=O)c3cc4occc4n3CC2(C)C(=O)NC2CCCCC2C)c1C (stereo not drawn)	none
CN1CCN(C(=O)c2cc3n(n2)CC(C)(C(=O)NCc2ccccc2)N(C)C3=O)CC1 (stereo not drawn)	none
COc1ccc(-c2cc3n(n2)CC(C)(C(=O)NCc2ccccc2)N(Cc2cccc(OC)c2OC)C3=O)cc1 (stereo not drawn)	none
CC1CC(=O)C2=C(O1)OC1(C)CCC3C(C)(C)C4OC4C(=O)C3(C)C1C2 (stereo not drawn)	Methyltransferases active
Cc1ccc(C(=O)O)c2c1N[C@H](c1cccc(Cl)c1)C1CC=CC21 (stereo partly drawn)	Methyltransferases active
Cc1cnc(CC2CCCN(S(=O)(=O)c3ccccc3)C2)n1CC1CC1 (stereo not drawn)	none
Cc1ccccc1Sc1ccc(/C=C2\SC(=S)NC2=O)cc1[N+](=O)[O-]	Methyltransferases active
O=C(NCc1ccccc1F)c1ccc2c(=O)nc3c(-c4cccc(F)c4)n[nH]n3c2c1	none
Cc1nc2c3ccccc3n3c(CCCC(=O)N4CCN(c5cccc(C)c5C)CC4)nnc3n2n1	none
CC(=O)Nc1c2n(c3ccc(F)cc13)CC(C)(C(=O)NC1CCCC1)N(Cc1ccccc1)C2=O (stereo not drawn)	none
CC1(C(=O)NC2CCCCCCC2)Cn2c(cc3sccc32)C(=O)N1Cc1ccc(F)cc1 (stereo not drawn)	none
Cc1cnc(-c2cccnc2)n1C1CCN(S(=O)(=O)c2ccc3c(c2)OCCO3)CC1	none
COc1cc2c(cc1CN1CCC3(CCCNC3)C1)OCCCO2 (stereo not drawn)	none
COc1cc(NC(=O)c2cc3n(n2)CC(C)(C(=O)NC2CCCCC2)N(C)C3=O)cc(OC)c1 (stereo not drawn)	none
CCc1cc2c(cc3n2CC(C)(C(=O)NC2CCCCC2)N(Cc2ccccc2F)C3=O)s1 (stereo not drawn)	none
COC(=O)[C@H](Cc1ccc([N+](=O)[O-])cc1)NC(=O)c1cccc2ccccc12	none
O=C1CCN(C(=O)Nc2ccccc2F)CCCC(C(=O)NCc2ccncc2)CCN1 (stereo not drawn)	none
CC(C)(O)C1CC=C(C(=O)OCC2OC(Oc3c(O)cc(C(=O)O)cc3O)C(O)C(O)C2O)CC1 (stereo not drawn)	Methyltransferases active
COc1cccc(C(=O)NCCN2CCN(c3ccc(Cl)cc3)CC2)c1	none
COc1cc2nc(N3CCN(C(=O)COc4c(OC)cccc4C(C)C)CC3)nc(N)c2cc1OC	none
CCC1CCCCN1CCCNC(=O)CCn1ccc2cc(S(=O)(=O)N3CCCCC3)ccc21 (stereo not drawn)	none
CC(=O)c1c(C)cc(O[C@@H]2O[C@H](CO)[C@@H](O)[C@H](O)[C@H]2O)cc1O	none
CCCn1c(=O)c2cc(Cl)ccc2n2c(SCc3cccc(C)c3)nnc12	none
COc1cc(/C=C/CO)ccc1O[C@@H]1O[C@H](CO)[C@@H](O)[C@H](O)[C@H]1O	none
N#Cc1ccc(-c2cnc3[nH]cc(NC(=O)c4cccnc4)c3c2)cc1	Methyltransferases active
Cc1ccc(CNC(=O)C2(C)Cc3ccccc3C(=O)N2Cc2cc(F)cc(F)c2)cc1 (stereo not drawn)	none
CC1(C(=O)NC2CCCCCCC2)Cn2c(cc3occc32)C(=O)N1CCCN1CCOCC1 (stereo not drawn)	none
CCc1noc([C@@H]2CC(F)(F)CN2C(=O)c2ccco2)n1	none
CC(C)CCNC(=O)Cn1ccc2cc(S(=O)(=O)N3CCCC3)ccc21	none
CCCn1c(=O)c2cc(F)ccc2n2c(SCC(=O)NCc3ccc(Cl)cc3)nnc12	none
COc1c2c(c(C)c3c1C(=O)OC3)OC1(C)CC(O)C34OC(OC)(OC3(C)C)C(O)CC4(C)C1C2 (stereo not drawn)	none
CNC(=O)[C@@H]1CN(C(=O)c2cc3cc(OC)ccc3[nH]2)C[C@H]1COC	none
Cc1noc(C)c1[S+](=O)([O-])N1CCc2nc(-c3ccccc3)nc(-c3ccc(Cl)cc3)c2C1	none
COc1cc2oc(-c3ccc(O)cc3O)cc2c(OC)c1CC=C(C)C	none
CC1CCCCCCCc2cc(O)cc(O)c2C(=O)O1 (stereo not drawn)	Methyltransferases active
Cc1ccc(Cn2c(=O)c3ccccc3n3c(-c4ccc(F)c(F)c4)nnc23)cc1	none
Cc1cc(C(=O)N2c3ccccc3CC2c2nnc(C(C)C)o2)nn1C (stereo not drawn)	none
Cn1c(=O)c2[nH]c(-c3ccc(S(=O)(=O)O)cc3)nc2n(C)c1=O	Methyltransferases active
C=C(C)[C@H]1C[C@@H](O)C(=C)CC[C@@H](O)C(=C)[C@@H](O)C1	Methyltransferases active

Assay outcomes: PubChem, National Center for Advancing Translational Sciences (NCATS)
